Data: PMC13494018

B1: design_376_bf9d4634-8475-4fdb-a175-1db49a23bdcd_1228_dldesign_0_cycle1_af2pred (protein)
chain: DAALKALATKLQEEGLAWADKAYEAMQIIDPKEAPKVASDILRDFARANKLYAEDPAKGAAALAAARAKVEAIVALAKKVS
B2: design_376_bf9d4634-8475-4fdb-a175-1db49a23bdcd_232_dldesign_0_cycle1_af2pred (protein)
chain: EKEKLEKIVEEIKKYVEEAKELAKGDISSQSKAVSLLHKAFSLAGKAIGKEAKELEDKMLNAETMEEAVKIGEELYEKFSKIAKA
B3: design_376_bf9d4634-8475-4fdb-a175-1db49a23bdcd_1182_dldesign_0_cycle1_af2pred (protein)
chain: EEEEKQKVKEEAAKNVEEAVEAAGELIAKHPELREKAYKLRKEAIRLSQEAGKAAEKDLEEGKKYLEESKEKVKEIKKLAEE
B4: design_376_bf9d4634-8475-4fdb-a175-1db49a23bdcd_1567_dldesign_0_cycle1_af2pred (protein)
chain: SAEEEIKKKAKELEKAGAAALFELADASKEEAPKYAAKIDKAIADLKALGKAATPELGKELFAKADKLQATRDRIMEDIES
B5: design_376_bf9d4634-8475-4fdb-a175-1db49a23bdcd_1727_dldesign_0_cycle1_af2pred (protein)
chain: STEEAIKKALEMAEKIAKATPETGAEATKIRDELLEYIAEFAEKGTVEGTKAVAEALREQAEKASPEAAKSLRAAARFAEALAKAKA
B6: design_376_bf9d4634-8475-4fdb-a175-1db49a23bdcd_1192_dldesign_0_cycle1_af2pred (protein)
chain: GTEKTKKISDHLRKAVSAAKKAVAIAKKAGIGEEMQKTFSELRDAVVDGDLEKAKEYAKKLLELGKKVPEAYEYAKEAAEEALKAVE
B7: design_376_bf9d4634-8475-4fdb-a175-1db49a23bdcd_69_dldesign_0_cycle1_af2pred (protein)
chain: ANKEEVDAAADAISEAFRLAREYVLKEGLDPKEVANKLIQGLDDIEYGLALGEELEKDPASAEAGKALKKAAELLAKI
B8: design_376_bf9d4634-8475-4fdb-a175-1db49a23bdcd_746_dldesign_0_cycle1_af2pred (protein)
chain: MEKAEEMGERLIEAVKESPEKAREVAEEMVRRAKEGDVEEAAAIAQAVAEAYAVAVKENKEAAEIVREALREVQEIGRKKR
B9: design_376_bf9d4634-8475-4fdb-a175-1db49a23bdcd_737_dldesign_0_cycle1_af2pred (protein)
chain: MAREKQIKLYGESLLEIAIESAVAAIKKYEDAYKIIKELSEKRAKKAEEAGDKEMGEKIKKIGKEIAELAEKDKEKALEYAKKL
B10: design_376_bf9d4634-8475-4fdb-a175-1db49a23bdcd_869_dldesign_0_cycle1_af2pred (protein)
chain: REAALAAGAARLEAALAASPAAPAAAAALRAALEAGADAADVILAVQDVLAEAGAAKEDLSAAAKAAAEAVRLYS
B11: design_376_bf9d4634-8475-4fdb-a175-1db49a23bdcd_1125_dldesign_0_cycle1_af2pred (protein)
chain: VEEAAKKAKEKVKEVAEKATKEAPETADIAKALAENAEKKIDELAKKGAPKEALEKAAEKAIKTIKAVKKSALELK
B12: design_376_bf9d4634-8475-4fdb-a175-1db49a23bdcd_131_dldesign_0_cycle1_af2pred (protein)
chain: DLEEELKKLIEKALKGNLEEALKALDEAVKLVEEKLSKTTADTAKEIAKAGKENAKKAETEEEARKNIAKALKTIKRIALLDAE
B13: design_376_bf9d4634-8475-4fdb-a175-1db49a23bdcd_487_dldesign_0_cycle1_af2pred (protein)
chain: DIKEELKKLAEEVKKLAKEVAELSKKDKEEAKVKAEEAEKLAEKALELAVKAIKEDEEAREVAHEAITEAFYALSVADAAK
B14: design_376_bf9d4634-8475-4fdb-a175-1db49a23bdcd_800_dldesign_0_cycle1_af2pred (protein)
chain: AKAELEKLKKEAAKHRQEMYFYGKASAKLGPKYKAEYEEHYAKALEAAKKIKELDPEEGKKYEEIVLKTKKRLEKEL
B15: design_623_6e2e8b1f-5d9a-4413-9869-27a184816b12_2207_dldesign_0_cycle1_af2pred (protein)
chain: NPKVEELREEVRRLIAELARAGVAGTPEIAATVGAAIEQALKLLGESRETGEESLKEAIKIVKEALKAAA
B16: design_376_bf9d4634-8475-4fdb-a175-1db49a23bdcd_888_dldesign_0_cycle1_af2pred (protein)
chain: GVVEKAKKISEAVRAEHKAKATTKLAKADPSQAAAAKAAAEEAKKAAEKAEEADKETAKAAKAAGKEAEAAAKA
B17: design_623_6e2e8b1f-5d9a-4413-9869-27a184816b12_2491_dldesign_0_cycle1_af2pred (protein)
chain: TAKALAAAVEKAKELAAIVAEVQGDGAFGAAMVNTLANYAAAAGVPQALVDRARAAAKEALASADGAKVALAELKALAAEFKAA
B18: design_376_bf9d4634-8475-4fdb-a175-1db49a23bdcd_1294_dldesign_0_cycle1_af2pred (protein)
chain: SVKENTKEAAKKLEEKYGAEFAKIGPEYAAKMAAAAKEAAKKPTSADAIILMRDAYDELKKEADAALAAA
B19: design_376_bf9d4634-8475-4fdb-a175-1db49a23bdcd_1797_dldesign_0_cycle1_af2pred (protein)
chain: AADEAKAKAKAALDAAAAAAAKVDPKKAPEVKARAAKAKATLDKLYADFKDDPEIATEVANIFLKGAEALLKEIKAA
B20: design_623_6e2e8b1f-5d9a-4413-9869-27a184816b12_2213_dldesign_0_cycle1_af2pred (protein)
chain: AVEELLAKAKEYAAKLKELADDLEAAKALATEKREDIGQVIMAAAIVAATESPEVAARAREVQRHAWSLQR
B21: design_376_bf9d4634-8475-4fdb-a175-1db49a23bdcd_425_dldesign_0_cycle1_af2pred (protein)
chain: DEEDEKNLEKVKRIYERAKELAKEGLEAIKKGTSKTKALYGAAKLERAAEAAKAASGGKHKEEMKKIAEESKKLAKELEEASKTY
B22: design_376_bf9d4634-8475-4fdb-a175-1db49a23bdcd_110_dldesign_0_cycle1_af2pred (protein)
chain: VEELVEKVKKETAKKVWESTDLSAEEKEKVADELEALAKELAKISPEAAKAAKKAAAVVKRFAEDEKKAE
B23: design_376_bf9d4634-8475-4fdb-a175-1db49a23bdcd_1609_dldesign_0_cycle1_af2pred (protein)
chain: AKEEARELAEKAYEAAKSTSEDLREDVEKDGIGPKAVKSISDNMIEWIEKVHEEVKVDEEAHKIAEEAIKYAKEEGEKNIELAKKR
B24: design_376_bf9d4634-8475-4fdb-a175-1db49a23bdcd_1417_dldesign_0_cycle1_af2pred (protein)
chain: MEEDEKKVEEVKKRGKEVAEKAKKSTPEEAEELRKEFTRYAAEVGGKASPEARNKIQEIRAEANGEIALAIIKKK
B25: design_376_bf9d4634-8475-4fdb-a175-1db49a23bdcd_541_dldesign_0_cycle1_af2pred (protein)
chain: EEEAKKLVEKAKEKLKKAKETAKNGTAEEAAKTAKEVFKEAREYGKKLKKKGYDEEYVKKIAEYAHEAAEIYAEESNKV
B26: design_376_bf9d4634-8475-4fdb-a175-1db49a23bdcd_538_dldesign_0_cycle1_af2pred (protein)
chain: EAAELAALKAAGKAMAAVVKAADPALGAKVAATVEAGAKGTPAEFKKALQDAIGAVLLENPEAGRAAAKAAKDTYKAAKAA
B27: design_376_bf9d4634-8475-4fdb-a175-1db49a23bdcd_1821_dldesign_0_cycle1_af2pred (protein)
chain: SNVKEANKKIDEATKLLVDARKAVYEKGKAAGPEVAAGAQKIIAGAVRGDVAPALADTPEVAALAKQMQAALDKAEKLENEAVKLLS
B28: design_376_bf9d4634-8475-4fdb-a175-1db49a23bdcd_214_dldesign_0_cycle1_af2pred (protein)
chain: MELLKEAEKYAKEAKEYAEKALKEPEKAEEYVKKAAEYVAKLYELAAEAYRLDKELGKKAKKLAKEARKEVKEKYKEAKK
B29: design_376_bf9d4634-8475-4fdb-a175-1db49a23bdcd_502_dldesign_0_cycle1_af2pred (protein)
chain: GKKEKALKELEKLKKEAEELEEEGKKAGPKAYQEAGSMLIKIESALSAAKKGDEEEAEKAAKKAKEAYEKGKEKVTKLIKEEKAKKE
B30: design_376_bf9d4634-8475-4fdb-a175-1db49a23bdcd_377_dldesign_0_cycle1_af2pred (protein)
chain: GEEVEKLYKELIKAGKEADKALELAVKIGKVDSETLQILGEASIYADNPELAKGLAERDPEKAKERIKETKKAVEEVKKLYKEYK
B31: design_376_bf9d4634-8475-4fdb-a175-1db49a23bdcd_1019_dldesign_0_cycle1_af2pred (protein)
chain: ILKEFAKLVSEAIKKATKADGLNGADIVWKEAEKSFKEVKEALKKGEEEAKKALEKAKERLEKAVEEAKKRGEA
B32: design_376_bf9d4634-8475-4fdb-a175-1db49a23bdcd_370_dldesign_0_cycle1_af2pred (protein)
chain: SLGKKLSEALRKAVRAARKAVEYMKAGDEENAEKYYKEAKEYAKELPEDVRNFVLNTMEKKIEEAKKEYA
B33: design_376_bf9d4634-8475-4fdb-a175-1db49a23bdcd_604_dldesign_0_cycle1_af2pred (protein)
chain: SVAAITAHAEALARKAVADPANAAAYLSEARDYVLTNGDAEALRAAADVLRALGAKAPGGAAFAAAARILERAAEDIEKA
B34: design_376_bf9d4634-8475-4fdb-a175-1db49a23bdcd_1330_dldesign_0_cycle1_af2pred (protein)
chain: AVEEKLKEYTKKAEEYIEKLEKLDPEKAKELRKELEEAKKLTPEEALKKVKEIAAKASEAYYQAKAEEDAKK
B35: design_376_bf9d4634-8475-4fdb-a175-1db49a23bdcd_1553_dldesign_0_cycle1_af2pred (protein)
chain: HEEAEKAIEKAKEYFKELVKELEKLDPKAGAKMKELAEKGKKVLERMKEYSPEDVKETAESIMKGAEKEFEKLKKEAEA
B36: design_376_bf9d4634-8475-4fdb-a175-1db49a23bdcd_1020_dldesign_0_cycle1_af2pred (protein)
chain: MGKKIHDVVKKAAEEARKAAEKAGADGELVRKAAYTAGWYYIAGDEEEAKKIVELAKKAEPKFAKTVEELMKKALEAAKKALEE
B37: design_376_bf9d4634-8475-4fdb-a175-1db49a23bdcd_661_dldesign_0_cycle1_af2pred (protein)
chain: SENIKKLSDARNEAIKYLREAVKLAGEEIKEEAAKAIELIGDLEKIPEALEEIEKAIKLAEKVENAEEVKKLLKKAKESAEEALKLS
B38: design_376_bf9d4634-8475-4fdb-a175-1db49a23bdcd_302_dldesign_0_cycle1_af2pred (protein)
chain: GEAEKEKLKKEIYKLYREERKKVAEAIKKGKEEGKEALEKAEKALEEKAKEAAKYPEAAQLALQYKEALKEYYEMASK

These binders were tested against VTCN1, Q7Z7D3.
VTCN1, Q7Z7D3, sequence (Q7Z7D3 whole entry): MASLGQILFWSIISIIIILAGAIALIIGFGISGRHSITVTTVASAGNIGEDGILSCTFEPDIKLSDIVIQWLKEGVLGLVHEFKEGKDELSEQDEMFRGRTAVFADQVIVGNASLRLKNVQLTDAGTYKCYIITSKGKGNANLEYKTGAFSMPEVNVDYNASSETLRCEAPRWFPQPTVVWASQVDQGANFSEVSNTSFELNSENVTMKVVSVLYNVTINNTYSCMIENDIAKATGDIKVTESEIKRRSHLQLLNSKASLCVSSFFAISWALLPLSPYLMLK

Binding in a display sort, inactive:
B1 not found, B2 not found, B3 not found, B4 not found, B5 not found, B6 not found, B7 not found, B8 not found, B9 not found, B10 not found, B11 not found, B12 not found, B13 not found, B14 not found, B16 not found, B18 not found, B19 not found, B21 not found, B22 not found, B23 not found, B24 not found, B25 not found, B26 not found, B27 not found, B28 not found, B29 not found, B30 not found, B31 not found, B32 not found, B33 not found, B34 not found, B35 not found, B36 not found, B37 not found, B38 not found

The binders below were run against CD276, Q5ZPR3.
CD276, Q5ZPR3, sequence (Q5ZPR3 whole entry): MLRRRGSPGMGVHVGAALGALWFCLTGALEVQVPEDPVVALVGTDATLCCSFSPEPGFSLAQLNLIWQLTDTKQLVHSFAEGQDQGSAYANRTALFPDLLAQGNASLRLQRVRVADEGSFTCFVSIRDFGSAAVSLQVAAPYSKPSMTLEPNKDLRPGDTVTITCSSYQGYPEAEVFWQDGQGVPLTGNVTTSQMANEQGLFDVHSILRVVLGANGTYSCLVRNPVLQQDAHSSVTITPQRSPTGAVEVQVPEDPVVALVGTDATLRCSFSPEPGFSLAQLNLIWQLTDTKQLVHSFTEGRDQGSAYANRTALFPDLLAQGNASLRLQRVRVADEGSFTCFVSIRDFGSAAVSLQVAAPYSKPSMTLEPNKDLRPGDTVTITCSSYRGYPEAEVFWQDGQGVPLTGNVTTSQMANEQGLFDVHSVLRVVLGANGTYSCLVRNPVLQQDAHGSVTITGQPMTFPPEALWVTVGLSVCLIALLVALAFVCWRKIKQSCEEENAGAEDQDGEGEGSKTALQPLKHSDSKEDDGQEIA

Binding in a display sort, inactive:
B15 not found, B17 not found, B20 not found
